hNpr1 antagonist – antagonists of human natriuretic peptide receptor Npr1. hit rate 1.6% among 76,000. HEK293 hNpr1 GloSensor cGMP, ANP-stimulated luminescence. Potency, µM (doses to about 46.3 µM), inactives show at the highest dose activity change, negative = inhibition, actives largely listed as inhibitors. AID 1347048; calls by dose curve; further: nearly all actives have a fitted effect of over 60% in size
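Compound pre-incubated 30 min at room temperature on GloSensor-loaded HEK293 cells stably carrying hNpr1 and the pGS-40F cGMP biosensor. Stimulation uses hNppA at 0.1 nM final; luminescence is taken at baseline and 20 min post-agonist.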
HEK293 tox – kills HEK 293 cells; hit rate 6.6% among 94,000; Potency, µM (top dose mostly 115 µM), without a hit: at the highest dose activity change, negative = cytotoxicity, usual class: inhibitors; HEK 293 viability, ATP luminescence (CellTiter-Glo), 48-72 h; AID 1345083; further: nearly all actives have a fitted effect of over 60% in size
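Cells seeded first (HEK 293, 250 cells/well), then compound added by pintool. Incubation ran 48 or 72 hr at 37 degree Celsius. CellTiter-Glo was added and luminescence imaged after 10 min at room temperature.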
FLuc inh – Photinus pyralis luciferase inhibition. Potency, µM (highest dose often 115 µM), actives largely listed as inhibitors. hit rate 2.5% among 76,000. AID 1347043. P08659. purified P. pyralis luciferase, luminescence, biochemical; further: nearly all actives have a fitted effect of over 65% in size
Target sequence (P08659 whole entry, looked up): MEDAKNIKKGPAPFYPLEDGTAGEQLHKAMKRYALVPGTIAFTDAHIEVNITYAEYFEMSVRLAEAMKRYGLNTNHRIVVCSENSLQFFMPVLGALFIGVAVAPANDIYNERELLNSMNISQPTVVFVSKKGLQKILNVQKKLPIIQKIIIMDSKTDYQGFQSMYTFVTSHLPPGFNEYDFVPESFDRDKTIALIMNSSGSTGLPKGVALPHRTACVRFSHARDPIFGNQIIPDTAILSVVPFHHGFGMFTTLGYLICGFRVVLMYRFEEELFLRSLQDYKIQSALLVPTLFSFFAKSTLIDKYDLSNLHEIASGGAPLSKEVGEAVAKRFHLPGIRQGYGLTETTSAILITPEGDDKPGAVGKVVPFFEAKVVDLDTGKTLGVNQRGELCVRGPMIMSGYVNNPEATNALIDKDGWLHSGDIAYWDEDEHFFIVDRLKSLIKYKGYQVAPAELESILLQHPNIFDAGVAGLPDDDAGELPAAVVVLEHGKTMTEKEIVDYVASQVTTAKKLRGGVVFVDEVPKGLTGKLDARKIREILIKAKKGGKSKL
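Luminescence read by CCD imaging after purified firefly luciferase (10nM final) was added to substrate buffer holding 10uM D-luciferin and 10uM ATP, pH 7.5, pre-dosed with compound.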
3T3 cytotox – NIH 3T3 cell cytotoxicity | NIH 3T3 viability, CellTiter-Glo ATP luminescence, 48-72 h | Potency, µM (doses to about 96.7 µM), inactives show at the highest dose activity change, negative = cytotoxicity, most hits filed as inhibitors | hit rate 4.3% among 94,000; further: nearly all actives have a fitted effect of over 55% in size
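ATP-dependent luminescence (CellTiter-Glo) served as the viability signal for NIH 3T3 cells treated with compound for 48 or 72 hr at 37 °C.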
* marks the source's active call; other numbers are inactive results; ! = a repeat was not active; [ ] = dose if it differs, or a comment. Only some compounds are listed: those with a hit (about 11% of all), similar ones and a draw of the others. Unless noted, the call rests on the fitted dose curve; in most records, active means well fitted curve in the direction sought with a large enough effect; inconclusive means small, poorly fitted or top-dose-only effect, or another doubt; inactive means no such curve, though single readings can be large; an effect the other way counts as inactive or inconclusive. On the % scale 0 is the no-effect control and ±100 the full control effect; potency means the concentration at half of the fitted maximal effect.

Screening CC[C@H]1CN(C(=O)N2CCOCC2)CC[C@H]1CC(=O)Nc1nccs1 returned hNpr1 antagonist 3%[70.6 µM], HEK293 tox inconclusive, FLuc inh inactive and 3T3 cytotox 50µM*.
Screening Cn1cc(-c2cnc(Nc3ccc(F)c(Cl)c3)c3c2CCO3)cn1 returned hNpr1 antagonist -10%[70.6 µM], HEK293 tox inconclusive, FLuc inh inactive and 3T3 cytotox -40%[138 µM].
For O=C(c1cc2ccccc2[nH]1)N1CCC2(C1)NC(=O)N(Cc1ccc(Cl)cc1)C2=O (centres undefined) the results were hNpr1 antagonist -8%, HEK293 tox 35µM*, FLuc inh inconclusive and 3T3 cytotox inconclusive.
For COc1ccc(-c2ccc(C(=O)NCc3ccccc3F)cc2)nn1 the results were HEK293 tox 112µM* and 3T3 cytotox inconclusive.
Screening COc1cccc(C(=O)N2CCCN(c3ccc4nnc(C)n4n3)CC2)c1 returned HEK293 tox inactive and 3T3 cytotox 1%.
For CC1(CNc2ccccc2)COc2ccc(C(=O)NCCc3ccccn3)cc2N1 (centres undefined) the results were hNpr1 antagonist -2%[70.6 µM], HEK293 tox 100µM*, FLuc inh inactive and 3T3 cytotox inconclusive.
Screening O=C(c1nc(-c2cccc(C(F)(F)F)c2)c2ccccn12)N1CCCC1 returned hNpr1 antagonist -9%, HEK293 tox 40µM*, FLuc inh inactive and 3T3 cytotox inconclusive.
COCCNc1ccc(-c2noc([C@@H]3CCCN3Cc3ccccc3F)n2)cn1 was read as hNpr1 antagonist 7%[70.6 µM], HEK293 tox inconclusive, FLuc inh inactive and 3T3 cytotox -15%[138 µM].
C[C@H](O)C(=O)N1CCc2ccc(S(=O)(=O)NCCOc3ccccc3)cc2C1 was read as hNpr1 antagonist -1%, HEK293 tox inconclusive, FLuc inh inactive and 3T3 cytotox -14%.
Cc1cn2nc(C(=O)NCc3ccccc3C(F)(F)F)cc2c(N2CCCC2)n1 was read as hNpr1 antagonist -15%, HEK293 tox -8%, FLuc inh inactive and 3T3 cytotox inactive.
Cc1cnc(C2CCOCC2)n1C1CCN(C(=O)Nc2ccc3c(c2)OCCO3)CC1 was read as hNpr1 antagonist 2%, HEK293 tox -17%, FLuc inh 35µM* and 3T3 cytotox -10%.
For COc1ccccc1Nc1ccnc(N2CCCC(C(=O)NC3CCOCC3)C2)n1 (centres undefined) the results were HEK293 tox -25% and 3T3 cytotox -28%.
For Cc1cc2cc(-c3c(C)noc3C)nc(N3CCN(c4ccccn4)CC3)c2o1 the results were hNpr1 antagonist -9%[70.6 µM], HEK293 tox 13µM*, FLuc inh inactive and 3T3 cytotox 28µM*.
`NCc1cccc(-c2cccc(Cl)c2)c1` gave HEK293 tox inconclusive and 3T3 cytotox 89µM*.
Screening O=C(NCc1ccc(F)cc1)c1cn2cc(-c3cccc(C(F)(F)F)c3)sc2n1 returned HEK293 tox -24% and 3T3 cytotox inconclusive.
For FC(F)(F)c1cccc(Nc2cnc3ccc(N4CCOCC4)nn23)c1 the results were hNpr1 antagonist inconclusive, HEK293 tox 89µM*, FLuc inh inactive and 3T3 cytotox inconclusive.
Screening Cc1ccc(C(=O)Nc2ccc3c(N4CCOCC4)ncnc3c2)cc1 returned hNpr1 antagonist -17%, HEK293 tox inconclusive, FLuc inh 16µM* and 3T3 cytotox inconclusive.
`Cc1ccccc1Nc1n[nH]c(C(O)c2ccc3c(c2)CCO3)n1` (centres undefined) gave hNpr1 antagonist -5%[70.6 µM], HEK293 tox inconclusive, FLuc inh inactive and 3T3 cytotox inconclusive.
For Cc1ccc(Nc2ccnc(N3CCC(C(=O)NCC4CCCCCC4)CC3)n2)cc1 the results were HEK293 tox inconclusive and 3T3 cytotox 18µM*.
`N#Cc1cccc(C(=O)NC2CCCN(c3cc(-c4ccc(F)cc4)[nH]n3)C2)c1` (centres undefined) gave hNpr1 antagonist inconclusive, HEK293 tox inconclusive, FLuc inh inactive and 3T3 cytotox inconclusive.
For O=C(C1CCC(N2Cc3cccn3C2=O)CC1)C1CCN(C(=O)c2ccccc2)CC1 (centres undefined) the results were HEK293 tox inconclusive and 3T3 cytotox -19%.

Screens: PubChem, National Center for Advancing Translational Sciences (NCATS)
